Measurements as given in PubChem BioAssay (EPA / NIEHS).
Calls of active or inactive are those of the source. Rule for the calls: active = hit-call score of the fitted dose curve at least 0.9, where 1 is the maximum; inactive = score below 0.9.

How the values were obtained:
[1] = read-out: Matrix Metallopeptidase 9 (MMP9), MMP9 (gene 4318); experiment: BSK_KF3CT_MMP9: BioMAP Diversity Plus: KF3CT Assay for Matrix Metallopeptidase 9 (MMP9) Biomarker Activity (AID 2283074); conditions: primary human keratinocytes with fibroblasts; actives raise or lower the signal
Method in brief: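 Human keratinocyte/foreskin fibroblast co-culture; compound added; 24 h; MMP-9 by ELISA; bidirectional fit vs DMSO baseline.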

[2] = read-out: urokinase plasminogen activator (uPA), PLAU (gene 5328); experiment: BSK_KF3CT_uPA: BioMAP Diversity Plus: KF3CT Assay for urokinase plasminogen activator (uPA) Biomarker Activity (AID 2283075); conditions: primary human keratinocytes with fibroblasts; actives raise or lower the signal
Method in brief: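 ELISA readout of uPA, analyzed for signal gain or loss relative to DMSO, from a human primary keratinocyte–foreskin fibroblast co-culture measured 24 h after chemical treatment.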

[3] = read-out: CD40, CD40 (gene 958); experiment: BSK_LPS_CD40: BioMAP Diversity Plus: LPS Assay for CD40 Biomarker Activity (AID 2283076); conditions: primary human HUVEC with PBMC; actives raise or lower the signal
Method in brief: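 In the LPS system of human endothelial cells with peripheral blood mononuclear cells, CD40 levels were read by ELISA 24 h post-treatment. Signal changes in either direction were fitted against the DMSO baseline, with parallel SRB protein staining.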

[4] = read-out: E-selectin (Homo sapiens) (UniProt P16581); experiment: BSK_LPS_Eselectin: BioMAP Diversity Plus: LPS Assay for Eselectin Biomarker Activity (AID 2283077); conditions: primary human HUVEC with PBMC; actives raise or lower the signal
Method in brief: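 E-selectin ELISA on LPS-stimulated endothelial cell/PBMC co-cultures, read 24 h post-treatment; gains and losses fitted against DMSO. Parallel SRB staining (0.1% SRB after 10% TCA fixation, 560 nm) flags overt cytotoxicity.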

[5] = read-out: Interleukin-8 (IL8), CXCL8 (gene 3576); experiment: BSK_LPS_IL8: BioMAP Diversity Plus: LPS Assay for Interleukin-8 (IL8) Biomarker Activity (AID 2283078); conditions: primary human HUVEC with PBMC; actives raise or lower the signal
Method in brief: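 ELISA read-out of IL-8 after 24 h chemical treatment of LPS-activated endothelial/PBMC human primary co-cultures. Changes either up or down relative to DMSO; overt cytotoxicity checked by sulforhodamine B staining in parallel wells.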

[6] = BSK_LPS_SRB: Viability Assessment in the BioMAP Diversity Plus: LPS Assay (AID 2283079); conditions: primary human HUVEC with PBMC;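 note: total protein by sulforhodamine B absorbance as a cytotoxicity measure; measured one day after compound addition; fitted in both directions against DMSO so loss or gain of signal counts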
Method in brief: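 SRB viability endpoint: cells fixed with 10% TCA, stained with 0.1% SRB, read at 560 nm, 24 h post-dose. HUVEC/PBMC co-culture; signal change in either direction scored relative to DMSO.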

[7] = read-out: Interleukin-1 alpha (IL1a), IL1A (gene 3552); experiment: BSK_LPS_IL1a: BioMAP Diversity Plus: LPS Assay for Interleukin-1 alpha (IL1a) Biomarker Activity (AID 2283080); conditions: primary human HUVEC with PBMC; actives raise or lower the signal
Method in brief: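 Readout is IL-1a level by ELISA, 24 h post-dose, fitted as gain or loss relative to DMSO. System: LPS-activated human primary co-culture of vascular endothelium and peripheral blood mononuclear cells, with parallel SRB total-protein cytotoxicity.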

[8] = read-out: Monocyte Chemoattractant Protein-1 (MCP1), CCL2 (gene 6347); experiment: BSK_LPS_MCP1: BioMAP Diversity Plus: LPS Assay for Monocyte Chemoattractant Protein-1 (MCP1) Biomarker Activity (AID 2283081); conditions: primary human HUVEC with PBMC; actives raise or lower the signal
Method in brief: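 Secreted MCP-1 read by ELISA at 24 h post-dosing in an LPS-activated co-culture of endothelial cells with peripheral blood mononuclear cells. Fits run in both directions, DMSO as baseline; parallel SRB staining tracks overt cytotoxicity.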

[9] = BSK_LPS_PGE2: BioMAP Diversity Plus: LPS Assay for Prostaglandin E2 (PGE2) Biomarker Activity (AID 2283082); conditions: primary human HUVEC with PBMC; actives raise or lower the signal
Method in brief: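 HUVEC plus human PBMC co-culture stimulated with LPS; secreted PGE2 quantified by ELISA 24 h after chemical dosing. Activity fitted bidirectionally against DMSO baseline; parallel SRB staining (0.1% SRB after 10% TCA fixation, 560 nm) flags overt cytotoxicity.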

[10] = read-out: Macrophage colony-stimulating factor (MCSF), CSF1 (gene 1435); experiment: BSK_LPS_MCSF: BioMAP Diversity Plus: LPS Assay for Macrophage colony-stimulating factor (MCSF) Biomarker Activity (AID 2283083); conditions: primary human HUVEC with PBMC; actives raise or lower the signal
Method in brief: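 Bidirectional fitting against DMSO was applied to M-CSF levels read by ELISA at 24 h post-dose. The system pairs human umbilical vein endothelium with peripheral blood mononuclear cells; parallel SRB staining tracked cytotoxicity.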

[11] = read-out: Tissue Factor, F3 (gene 2152); experiment: BSK_LPS_TissueFactor: BioMAP Diversity Plus: LPS Assay for Tissue Factor Biomarker Activity (AID 2283084); conditions: primary human HUVEC with PBMC; actives raise or lower the signal
Method in brief: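 Compound was added to an endothelial cell/PBMC co-culture, and after 24 h tissue factor (CD142) was read by ELISA. Gain or loss of signal was fitted against a DMSO baseline, and parallel SRB staining (560 nm) tracked overt cytotoxicity.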

[12] = read-out: Tumor necrosis factor (Homo sapiens) (UniProt P01375); experiment: BSK_LPS_TNFa: BioMAP Diversity Plus: LPS Assay for Tumour Necrosis Factor alpha (TNFa) Biomarker Activity (AID 2283085); conditions: primary human HUVEC with PBMC; actives raise or lower the signal
Method in brief: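 Human umbilical vein endothelial cells co-cultured with PBMC and stimulated with LPS. TNFa was measured by ELISA 24 h after chemical dosing, fitted bidirectionally relative to DMSO.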

[13] = read-out: Vascular cell adhesion molecule 1 (VCAM1), VCAM1 (gene 7412); experiment: BSK_LPS_VCAM1: BioMAP Diversity Plus: LPS Assay for Vascular cell adhesion molecule 1 (VCAM1) Biomarker Activity (AID 2283086); conditions: primary human HUVEC with PBMC; actives raise or lower the signal
Method in brief: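 Human umbilical vein endothelial cells co-cultured with PBMC and stimulated with LPS; VCAM-1 measured by ELISA 24 h after dosing. Bidirectional curve fitting against DMSO baseline; cytotoxicity tracked in parallel by SRB total-protein staining.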

[14] = read-out: CD38, CD38 (gene 952); experiment: BSK_SAg_CD38: BioMAP Diversity Plus: SAg Assay for CD38 Biomarker Activity (AID 2283087); conditions: primary human HUVEC with PBMC; actives raise or lower the signal
Method in brief: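 Human HUVEC plus PBMC co-culture stimulated with superantigen; CD38 measured by ELISA 24 h after chemical dosing. Fluorescence read-out, bidirectional fit against DMSO; cytotoxicity tracked in parallel by SRB and Alamar Blue.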

[15] = read-out: CD40, CD40 (gene 958); experiment: BSK_SAg_CD40: BioMAP Diversity Plus: SAg Assay for CD40 Biomarker Activity (AID 2283088); conditions: primary human HUVEC with PBMC; actives raise or lower the signal
Method in brief: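 CD40 is measured by fluorescence ELISA in an endothelial/PBMC primary human co-culture at 24 h post-dose. Fitting is bidirectional, DMSO baseline. Parallel SRB staining (560 nm) flags cytotoxicity.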

[16] = read-out: CD69, CD69 (gene 969); experiment: BSK_SAg_CD69: BioMAP Diversity Plus: SAg Assay for CD69 Biomarker Activity (AID 2283089); conditions: primary human HUVEC with PBMC; actives raise or lower the signal
Method in brief: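 Values derive from bidirectional fitting relative to DMSO vehicle. Cells: umbilical vein endothelium plus peripheral blood mononuclear cells, treated 24 h before fluorescent ELISA for CD69.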

[17] = read-out: Monocyte Chemoattractant Protein-1 (MCP1), CCL2 (gene 6347); experiment: BSK_SAg_MCP1: BioMAP Diversity Plus: SAg Assay for Monocyte Chemoattractant Protein-1 (MCP1) Biomarker Activity (AID 2283090); conditions: primary human HUVEC with PBMC; actives raise or lower the signal
Method in brief: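 MCP-1 levels in the endothelial–PBMC SAg co-culture were quantified by ELISA at 24 h post-dosing; both increases and decreases versus DMSO scored. Cytotoxicity monitored by SRB total protein in parallel cultures.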

[18] = read-out: Monokine induced gamma interferon (MIG), CXCL9 (gene 4283); experiment: BSK_SAg_MIG: BioMAP Diversity Plus: SAg Assay for Monokine induced gamma interferon (MIG) Biomarker Activity (AID 2283092); conditions: primary human HUVEC with PBMC; actives raise or lower the signal
Method in brief: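 Values reflect bidirectional fitting of ELISA-measured MIG against DMSO vehicle, taken 24 h after dosing of a co-culture of human umbilical vein endothelial cells and peripheral blood mononuclear cells.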

[19] = BSK_SAg_PBMCCytotoxicity: PBMC Cytotoxicity Assessment in the BioMAP Diversity Plus: SAg Assay (AID 2283093); conditions: primary human HUVEC with PBMC;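 note: PBMC viability measured as Alamar Blue reduction fluorescence at 546/580 nm; fitted both ways against DMSO so a hit may be loss or gain of signal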
Method in brief: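 Compound added to 75,000 PBMC/well for 1 h; SEB and TSST-1 then added at 20 ng/mL final each; 90 h incubation; Alamar Blue 6 h; read 546/580 nm ex/em. Activity fitted bidirectionally relative to DMSO baseline.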

[20] = read-out: E-selectin (Homo sapiens) (UniProt P16581); experiment: BSK_SAg_Eselectin: BioMAP Diversity Plus: SAg Assay for Eselectin Biomarker Activity (AID 2283091); conditions: primary human HUVEC with PBMC; actives raise or lower the signal
Method in brief: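 Cell-surface E-selectin is read by ELISA at 24 h in the SAg co-culture of HUVEC and PBMC. Curves are fitted in both directions relative to DMSO. Parallel SRB total-protein staining tracks overt toxicity.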

Measured: outcome

Sequence of Tumor necrosis factor (Homo sapiens) (P01375 whole entry, looked up): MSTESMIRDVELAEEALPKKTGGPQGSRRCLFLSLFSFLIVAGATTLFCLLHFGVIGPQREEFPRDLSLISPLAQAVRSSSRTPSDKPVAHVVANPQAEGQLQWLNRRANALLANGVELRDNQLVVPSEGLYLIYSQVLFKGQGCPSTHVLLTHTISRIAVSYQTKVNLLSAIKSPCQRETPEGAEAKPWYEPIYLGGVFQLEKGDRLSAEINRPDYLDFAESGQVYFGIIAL
Sequence of E-selectin (Homo sapiens) (P16581 whole entry, looked up): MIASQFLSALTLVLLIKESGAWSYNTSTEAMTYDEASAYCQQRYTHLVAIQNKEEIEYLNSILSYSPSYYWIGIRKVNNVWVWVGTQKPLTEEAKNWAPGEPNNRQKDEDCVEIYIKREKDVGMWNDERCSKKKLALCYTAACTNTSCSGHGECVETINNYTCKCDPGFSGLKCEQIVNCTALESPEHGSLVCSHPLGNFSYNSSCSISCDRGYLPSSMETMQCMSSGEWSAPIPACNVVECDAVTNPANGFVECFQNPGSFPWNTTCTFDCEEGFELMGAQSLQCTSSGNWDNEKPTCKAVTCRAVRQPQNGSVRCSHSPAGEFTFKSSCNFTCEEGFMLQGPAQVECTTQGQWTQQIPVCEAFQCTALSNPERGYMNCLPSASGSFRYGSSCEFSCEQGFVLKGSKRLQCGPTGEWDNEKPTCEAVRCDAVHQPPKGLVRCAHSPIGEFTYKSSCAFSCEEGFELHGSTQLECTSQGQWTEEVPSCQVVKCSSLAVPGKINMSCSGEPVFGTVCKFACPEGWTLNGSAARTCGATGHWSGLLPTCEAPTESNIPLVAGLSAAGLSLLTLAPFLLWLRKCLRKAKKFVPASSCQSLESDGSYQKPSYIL

Oc1ccccc1Cl
inactive: [1] | [2] | [3] | [4] | [5] | [6] | [7] | [8] | [9] | [10] | [11] | [12] | [13] | [14] | [15] | [16] | [17] | [18] | [19]

[O-][Cl+]O
inactive: [1] | [2] | [3] | [4] | [5] | [6] | [7] | [8] | [9] | [10] | [11] | [12] | [14] | [15] | [16] | [17] | [20] | [18] | [19]

COC(=O)c1ccccc1N
inactive: [1] | [2] | [3] | [4] | [5] | [6] | [7] | [8] | [9] | [10] | [11] | [12] | [14] | [15] | [16] | [17] | [20] | [18] | [19]

OCCCl
inactive: [1] | [2] | [3] | [4] | [5] | [6] | [7] | [8] | [9] | [10] | [11] | [12] | [14] | [15] | [16] | [17] | [20] | [18] | [19]
